Screening results as filed in PubChem BioAssay.
SENP8 block-1 – human SENP8 protease inhibitors, primary screen, biochemical, fluorescence, Nedd8 protein substrate, uHTS | Sentrin-specific protease 8 (Homo sapiens), Q96LD8 | recombinant SENP8 | inhibition, % at 20 µM | 0.64% of 360,000 active; in the data active = inhibition mostly above about 40%, no sharp cut-off; inactive = mostly below about 27%
SENP7 block – SENP7 protease inhibitors, primary screen, biochemical, luminescence, uHTS. Sentrin-specific protease 7 (Homo sapiens), Q9BQF6. recombinant SENP7, Z-RLRGG-aminoluciferin luminescence, 40 min. inhibition, % at 5 µM. 1.5% of 330,000 active;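 active = inhibition above about 50% at the single test dose, limit read from the data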
HSP90 inh – HSP90 inhibitors, primary screen, cell lysate, luminescence; AID 1789, 2009; inhibition, % at 5.6 µM; Heat shock protein HSP 90 (rabbit reticulocyte lysate; luciferase refolding); Rabbit reticulocyte lysate, luciferase refolding luminescence, 3 h; 0.91% of 290,000 active;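 active = inhibition above the screen-wide mean plus 3 SD, computed separately per campaign, cut at about 16% in these data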;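 also: inhibitors lower the luminescence because luciferase stays unfolded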
SENP6 inh – SENP6 protease inhibitors, primary screen, biochemical, luminescence, uHTS | inhibition, % at 10 µM | Recombinant SENP6 catalytic domain, aminoluciferin luminescence | 1.8% of 330,000 active | Sentrin-specific protease 6 (Homo sapiens), Q9GZR1;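 active = inhibition above about 50% at the single tested dose, limit read from the data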
Target sequence (Q9GZR1 628-1112 limits assumed): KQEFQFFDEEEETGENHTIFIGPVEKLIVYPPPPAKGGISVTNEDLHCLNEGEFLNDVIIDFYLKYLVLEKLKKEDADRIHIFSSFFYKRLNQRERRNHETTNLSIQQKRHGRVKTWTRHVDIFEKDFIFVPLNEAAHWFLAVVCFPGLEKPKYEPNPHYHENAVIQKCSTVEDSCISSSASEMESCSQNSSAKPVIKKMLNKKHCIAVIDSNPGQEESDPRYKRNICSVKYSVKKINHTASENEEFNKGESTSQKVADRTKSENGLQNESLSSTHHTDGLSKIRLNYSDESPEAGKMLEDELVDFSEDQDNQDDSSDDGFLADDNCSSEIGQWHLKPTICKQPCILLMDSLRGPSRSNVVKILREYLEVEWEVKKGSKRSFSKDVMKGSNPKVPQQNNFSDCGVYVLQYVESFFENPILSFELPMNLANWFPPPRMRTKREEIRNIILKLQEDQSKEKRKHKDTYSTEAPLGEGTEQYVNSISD
SENP8 block-2 – SENP8 protease inhibitors, primary screen, biochemical, luminescence; 1.2% of 330,000 active; Sentrin-specific protease 8 (Homo sapiens), Q96LD8; purified SENP8, Z-RLRGG-aminoluciferin cleavage; inhibition, % at 10 µM; in the data active = inhibition above about 50%
SENP8 inh conf – human SENP8 protease inhibitors, confirmation, biochemical, Nedd8 protein substrate, single concentration | shares compounds with SENP8 block-1 | purified SENP8, Nedd8-AMC/pro-Nedd8 cleavage fluorescence, 30 min | inhibition, % at 25 µM | 15% of 1,400 active; in the data active = inhibition mostly above about 39%, no sharp cut-off; inactive = mostly below about 34%
Large screens that a line does not name were inactive (follow-up assays come after a bar, where shown). In the library only some 2.7% were active in any assay of this set; here they are far more common.

Cc1ccc(NNC(N)=S)cc1Cl	SENP8 block-1 60 | SENP8 inh conf inactive
Nc1cccc2nsnc12	SENP8 block-1 48 | SENP8 inh conf inactive
Cc1ccc(-n2nc(C)c3c(C)c(CCC(=O)NCCCOC(C)C)c(C)nc32)cc1	none
COc1ccc(-n2c(-c3cnccn3)n[nH]c2=S)cc1	none
COC(=O)Cc1c(C)nc2nc(-c3ccc(C)cc3)[nH]n2c1=O	SENP8 block-1 45.5 | SENP8 inh conf inactive
CC(C(=O)NCCN1CCOCC1)(c1ccccc1)c1ccccc1	SENP8 block-1 67 | SENP8 inh conf inactive
COc1cc(CNC(=O)c2ccc3oc(C(C)C)nc3c2)cc(OC)c1	none
C=C(C)/C=N/NC(=S)Nc1ccc(S(=O)(=O)N2CCOCC2)cc1	none
Cc1ccc(-c2ccc(C(=O)O)c(C)n2)cc1	none
COc1ccc(NC(=S)NC(NC(=O)c2cccc3ccccc23)C(Cl)(Cl)Cl)c([N+](=O)[O-])c1 (configuration not stated)	none
CSCC[C@H](NC(=O)N1CCn2c1nc1ccccc12)C(=O)N[C@H](Cc1ccccc1)C(=O)O	SENP8 block-1 49 | SENP8 inh conf inactive
CC(Cc1ccccc1)(NC(=O)CN)c1ccccc1 (configuration not stated)	none (no result: SENP8 block-1)
COc1ccc(CNC(=O)[C@H](Cc2ccccc2)NC(=O)C2CCN(C(=O)[C@H](C)N)CC2)cc1	SENP8 block-1 51 | SENP8 inh conf inactive
CCOc1cc2c(cc1O)C(=NO)CC1C2CCC2(C)C(O)CCC12 (configuration not stated)	none (no result: SENP7 block, HSP90 inh, SENP6 inh, SENP8 block-2)
COc1ccccc1NC(=O)CSC(N)=O	SENP8 block-1 46 | SENP8 inh conf inactive
c1ccc(-c2nccc(-c3ccco3)n2)nc1	none
CC(C)(C)c1ccc2c(c1)OC(C(=O)N/N=C/c1ccc([N+](=O)[O-])o1)CO2 (configuration not stated)	SENP8 block-1 44.4 | SENP8 inh conf inactive
CCC(=O)N1CCc2cc(S(=O)(=O)CCC(=O)NCCc3ccccc3)ccc21	none
CCOC(=O)C1CCN(CC(C)(C)NS(=O)(=O)c2ccc(Cl)cc2)CC1	none
COc1ccccc1CNC(=O)[C@H](C)NC(=O)C1CCN(C(=O)[C@@H](N)C(C)C)CC1	SENP8 block-1 48 | SENP8 inh conf inactive
CCOC(=O)c1c(-c2cccc([N+](=O)[O-])c2)csc1NC(=O)CCCOc1ccccc1OC	SENP8 block-1 45 (no result: SENP7 block, SENP6 inh, SENP8 block-2) | SENP8 inh conf inactive
COC(=O)c1ccc(NC(=O)C2CCCN2S(=O)(=O)c2ccc(OC)cc2)cc1 (configuration not stated)	SENP8 block-1 41 | SENP8 inh conf inactive
C=CCNC(=O)C1CCN(S(C)(=O)=O)CC1	none
O=c1[nH]n2c(=O)c3c([nH]c2c1N=Nc1cccc(C(F)(F)F)c1)CCCC3	SENP8 block-1 56 | SENP8 inh conf inactive
CC1=C/C(=C\C=C(C#N)C#N)N(C)c2ccccc21	SENP8 block-1 50 | SENP8 inh conf inactive
CC(=O)c1c(O)cc(O)c(C(C)=O)c1O	SENP8 block-1 45 (no result: HSP90 inh) | SENP8 inh conf inactive
CCOc1ccc(NS(=O)(=O)c2ccc(Cl)c(N=Nc3c(O)[nH]c(=S)[nH]c3=O)c2)cc1Br	SENP8 block-1 40 (no result: SENP7 block, HSP90 inh, SENP6 inh, SENP8 block-2) | SENP8 inh conf inactive
CCOc1ccccc1NC(=O)c1c(Br)cnn1C	none
Cc1[nH]nc(N2CCCCC2)c1[N+](=O)[O-]	SENP8 block-1 44.2 | SENP8 inh conf inactive
COc1ccc(N2C(=O)CC(Nc3cccc([N+](=O)[O-])c3)C2=O)cc1 (configuration not stated)	SENP8 block-1 47 | SENP8 inh conf inactive
Cc1ccc(C)c(Oc2cc(NN3CCCCC3)c([N+](=O)[O-])cc2[N+](=O)[O-])c1	SENP8 block-1 42 | SENP8 inh conf inactive
CN(C)CC(=O)c1c(N)n(Cc2ccccc2)c(=O)n(C)c1=O	none
